# Tested on: Brugia pahangi adult female
# Assay: IC50 motility inhibition on day 3
# Details: 3 days
# Method: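 Single adult female Brugia pahangi worms in 24-well plates (RPMI-1640, 5% FBS, 37 °C) were treated with 10 µM of each compound from a 2121-drug library (4 replicates; 1% DMSO vehicle and 10 µM auranofin controls). Motility was recorded with WormAssay dark-field imaging, and % inhibition of motility on day 3 is relative to vehicle. IC50 values for selected hits come from a 6-point dilution series (30 to 0.1 µM) fitted in GraphPad Prism.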
row,SMILES,IC50 motility inhibition on day 3 [µM]
1,CC[C@@H](C(=O)[C@@H](C)[C@@H](O)[C@H](C)[C@@H]1O[C@@H]([C@@H](CC)C(=O)O)CC[C@@H]1C)[C@H]1O[C@]2(C=C[C@@H](O)[C@]3(CC[C@@](C)([C@H]4CC[C@](O)(CC)[C@H](C)O4)O3)O2)[C@H](C)C[C@@H]1C [salinomycin],0.635
2,N[C@@H]1C[C@H]1c1ccccc1.N[C@H]1C[C@@H]1c1ccccc1 [tranylcypromine],6.15
3,[O-][n+]1ccccc1[S-].[O-][n+]1ccccc1[S-].[Zn+2] [pyrithione zinc],0.0963
4,C[CH2][Hg][S]c1ccccc1C(=O)[O-].[Na+] [thimerosal],0.406
5,CNC(=O)Oc1ccc2c(c1)[C@]1(C)CCN(C)[C@@H]1N2C [(-)-Physostigmine],13.6
6,CCCCCCCCCCCCCCCC[n+]1ccccc1 [cetylpyridinium chloride],3.4
7,O=c1[nH]c2ccccc2n1C1CCN(CCCC(c2ccc(F)cc2)c2ccc(F)cc2)CC1 [Pimozide],2.52
8,C[C@@H]1O[C@@H](O[C@@H]2C=C3CC[C@@H]4[C@H](CC[C@]5(C)[C@@H](c6ccc(=O)oc6)CC[C@]45O)[C@@]3(C)CC2)[C@H](O)[C@H](O)[C@H]1O [proscillaridin],0.731
9,Oc1cccc2cccnc12 [oxyquinoline],1.5
10,CC(=O)[O][Hg][c]1ccccc1 [phenylmercuric acetate],0.179
